From PubChem BioAssay (EPA / NIEHS)
Inconclusive results are not listed. Active and inactive are the calls of the source. Rule for the calls, unless noted: active = hit-call score of the fitted dose curve at least 0.9, where 1 is the maximum; inactive = score below 0.9.

Experiments:
[1] = target: Paired box protein Pax-6 (Homo sapiens) (UniProt P26367); experiment: ATG_Pax6_CIS: Attagene CIS-FACTORIAL HepG2 Assay for human Paired Box 6 (PAX6) (AID 2282956); settings: HepG2 CIS-FACTORIAL PAX6 reporter transcription, RNA readout; actives raise or lower the signal
Sequence of Paired box protein Pax-6 (Homo sapiens) (P26367 whole entry, looked up): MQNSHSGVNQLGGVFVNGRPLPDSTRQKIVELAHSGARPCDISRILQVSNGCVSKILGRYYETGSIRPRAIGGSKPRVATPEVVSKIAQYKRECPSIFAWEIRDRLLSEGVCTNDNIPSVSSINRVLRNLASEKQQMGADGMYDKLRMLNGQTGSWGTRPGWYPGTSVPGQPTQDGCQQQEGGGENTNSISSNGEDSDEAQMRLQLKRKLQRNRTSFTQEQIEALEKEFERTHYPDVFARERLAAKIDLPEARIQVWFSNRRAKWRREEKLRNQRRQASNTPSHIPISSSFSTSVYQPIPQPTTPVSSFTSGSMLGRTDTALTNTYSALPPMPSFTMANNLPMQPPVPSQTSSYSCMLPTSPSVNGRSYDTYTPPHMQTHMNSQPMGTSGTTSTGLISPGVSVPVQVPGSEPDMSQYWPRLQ
In short: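 Values derive from bidirectional curve fitting of reporter mRNA signal relative to DMSO. HepG2 cells bearing transfected cis-regulated MRTUs were exposed for 24 h; transcripts were read by RT-PCR and capillary electrophoresis.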

[2] = ATG_PXRE_CIS: Attagene CIS-FACTORIAL HepG2 Assay for human Pregnane X Receptor Element (PXRE) (AID 2282957); settings: HepG2 Attagene CIS-FACTORIAL PXRE reporter, mRNA; actives raise or lower the signal
In short: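 Bidirectional activity, baselined to DMSO, derived from reporter mRNA fluorescence (RT-PCR plus capillary electrophoresis) in HepG2 cells bearing cis-promoter reporter units, 24 h exposure.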

[3] = ATG_Sox_CIS: Attagene CIS-FACTORIAL HepG2 Assay for human SRY-box transcription factor (SOX) (AID 2282960); settings: HepG2 Attagene cis-factorial SOX reporter, mRNA; actives raise or lower the signal
In short: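 Read-out: fluorescent RT-PCR products of SOX1-linked reporter transcripts resolved by capillary electrophoresis, fitted bidirectionally against DMSO. Transiently transfected HepG2 cells, 24 h after chemical exposure, endogenous transcription factor activity.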

[4] = target: Transcription factor Sp1 (Homo sapiens) (UniProt P08047); experiment: ATG_Sp1_CIS: Attagene CIS-FACTORIAL HepG2 Assay for human Specificity Protein 1 (Sp1) (AID 2282961); settings: HepG2 Sp1 cis-reporter transcription, actives raise or lower the signal
Sequence of Transcription factor Sp1 (Homo sapiens) (P08047 whole entry, looked up): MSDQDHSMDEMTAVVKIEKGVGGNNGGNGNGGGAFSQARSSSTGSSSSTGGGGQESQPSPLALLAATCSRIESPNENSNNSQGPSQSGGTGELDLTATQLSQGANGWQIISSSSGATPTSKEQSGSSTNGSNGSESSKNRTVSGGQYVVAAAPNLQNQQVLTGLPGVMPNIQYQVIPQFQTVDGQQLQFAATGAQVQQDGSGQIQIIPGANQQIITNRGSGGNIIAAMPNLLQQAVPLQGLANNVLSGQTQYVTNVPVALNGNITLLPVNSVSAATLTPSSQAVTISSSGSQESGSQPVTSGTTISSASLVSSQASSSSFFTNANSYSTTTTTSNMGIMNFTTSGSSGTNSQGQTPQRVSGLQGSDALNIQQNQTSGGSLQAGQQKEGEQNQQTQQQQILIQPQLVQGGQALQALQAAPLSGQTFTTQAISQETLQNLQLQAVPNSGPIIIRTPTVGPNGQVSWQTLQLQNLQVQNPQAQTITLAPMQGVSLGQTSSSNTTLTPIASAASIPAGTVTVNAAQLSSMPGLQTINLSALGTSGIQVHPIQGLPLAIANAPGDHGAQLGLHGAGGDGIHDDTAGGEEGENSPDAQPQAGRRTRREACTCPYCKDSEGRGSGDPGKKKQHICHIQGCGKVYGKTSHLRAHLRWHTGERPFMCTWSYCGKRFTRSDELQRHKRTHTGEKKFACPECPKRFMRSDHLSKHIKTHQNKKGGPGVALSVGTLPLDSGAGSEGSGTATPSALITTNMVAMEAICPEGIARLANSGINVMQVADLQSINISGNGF
In short: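 Read-out: fluorescence of 6-FAM-labeled, HpaI-digested RT-PCR products separated by capillary electrophoresis. HepG2 cells carried transfected cis-element reporter units and were exposed to chemicals for 24 h; gain or loss of signal fitted relative to DMSO.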

[5] = ATG_SREBP_CIS: Attagene CIS-FACTORIAL HepG2 Assay for human Sterol Regulatory Element Binding (SREBP) (AID 2282962); settings: HepG2 Attagene cis-factorial SREBP reporter, mRNA; actives raise or lower the signal
In short: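 Values derive from bidirectional curve fitting with DMSO as baseline. The underlying measurement is reporter mRNA from cis-element-regulated units in transiently transfected HepG2, quantified by RT-PCR and capillary electrophoresis after 24 h exposure.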

[6] = target: Signal transducer and activator of transcription 3 (Homo sapiens) (UniProt P40763); experiment: ATG_STAT3_CIS: Attagene CIS-FACTORIAL HepG2 Assay for human Signal Transducer and Activator of Transcription 3 (STAT3) (AID 2282963); settings: HepG2, Attagene cis-factorial STAT3 reporter transcription; actives raise or lower the signal
Sequence of Signal transducer and activator of transcription 3 (Homo sapiens) (P40763 whole entry, looked up): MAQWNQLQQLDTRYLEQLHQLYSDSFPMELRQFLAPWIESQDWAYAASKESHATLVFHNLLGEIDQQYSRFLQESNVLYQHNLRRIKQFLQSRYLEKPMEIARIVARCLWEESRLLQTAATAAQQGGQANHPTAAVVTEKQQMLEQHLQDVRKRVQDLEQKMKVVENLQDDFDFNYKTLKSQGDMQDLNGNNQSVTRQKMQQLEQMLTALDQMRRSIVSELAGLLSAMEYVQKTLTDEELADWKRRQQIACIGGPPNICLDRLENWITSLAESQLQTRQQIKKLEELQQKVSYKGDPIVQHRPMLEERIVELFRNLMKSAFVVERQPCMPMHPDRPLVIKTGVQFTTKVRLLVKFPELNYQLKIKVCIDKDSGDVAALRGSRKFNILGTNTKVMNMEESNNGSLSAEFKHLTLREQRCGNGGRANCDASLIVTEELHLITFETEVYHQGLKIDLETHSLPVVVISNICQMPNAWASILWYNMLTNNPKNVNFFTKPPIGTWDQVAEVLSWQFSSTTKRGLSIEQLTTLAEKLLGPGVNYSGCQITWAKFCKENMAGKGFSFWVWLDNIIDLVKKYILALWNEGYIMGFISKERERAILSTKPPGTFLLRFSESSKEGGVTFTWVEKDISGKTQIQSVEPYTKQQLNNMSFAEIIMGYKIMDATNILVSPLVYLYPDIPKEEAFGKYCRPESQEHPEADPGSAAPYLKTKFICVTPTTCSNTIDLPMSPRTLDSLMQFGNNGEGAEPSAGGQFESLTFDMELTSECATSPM
In short: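 Cis-factorial format: endogenous transcription factors in HepG2 drive transfected reporter units. After 24 h treatment, reporter RNA was reverse-transcribed, amplified, FAM-labelled and HpaI-digested before CE analysis; activity scored in both directions against DMSO.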

[7] = ATG_TA_CIS: Attagene CIS-FACTORIAL HepG2 Assay for human TA Basal Promoter (AID 2282964); settings: HepG2 Attagene CIS-factorial TA basal promoter reporter; actives raise or lower the signal
In short: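 Transfected HepG2, 24 h compound exposure; RNA → RT-PCR → FAM primer extension → HpaI cut → CE fluorescence. Gain/loss-of-signal fitted against DMSO negative control. Background-control readout.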

[8] = ATG_TCF_b_cat_CIS: Attagene CIS-FACTORIAL HepG2 Assay for human T-Cell-Factor with beta-catenin (TCF/b-cat) (AID 2282965); settings: HepG2 TCF/beta-catenin cis-reporter transcription, actives raise or lower the signal
In short: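 Endogenous TCF/LEF activity read as reporter transcript level via RT-PCR and capillary electrophoresis fluorescence in transfected HepG2, 24 h exposure; gain or loss of signal fitted against DMSO controls.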

[9] = ATG_TAL_CIS: Attagene CIS-FACTORIAL HepG2 Assay for human TAL Basal Promoter (AID 2282966); settings: HepG2 Attagene cis-factorial TAL promoter reporter; actives raise or lower the signal;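 note: background control endpoint measuring basal TAL promoter reporter mRNA not a specific factor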
In short: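 Human hepatoma HepG2 cells, transfected with promoter-regulated reporter units, were treated 24 h. Reporter transcript levels, measured through RT-PCR and capillary electrophoresis, were fitted for gain or loss relative to DMSO.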

[10] = ATG_TGFb_CIS: Attagene CIS-FACTORIAL HepG2 Assay for human Transforming Growth Factor (TGF) (AID 2282967); settings: HepG2 Attagene CIS TGFb reporter, mRNA transcription; actives raise or lower the signal
In short: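 Readout: fluorescently labeled reporter cDNA fragments resolved by capillary electrophoresis after RT-PCR. Transfected HepG2 cells dosed for 24 h; endogenous TF activity at TGFB1-linked cis element; gain or loss fitted relative to DMSO.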

[11] = ATG_VDRE_CIS: Attagene CIS-FACTORIAL HepG2 Assay for human Vitamin D Receptor Element (VDRE) (AID 2282968); settings: HepG2 VDRE cis-reporter transcription, actives raise or lower the signal
In short: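 Measures endogenous factor activity through cis-element-driven reporter transcripts in transiently transfected HepG2. Cells are treated 24 h; reporter mRNA is quantified by RT-PCR and capillary electrophoresis; fitting is bidirectional.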

[12] = target: Nuclear receptor subfamily 1 group I member 3 (Homo sapiens) (UniProt Q14994); experiment: ATG_CAR_TRANS: Attagene TRANS-FACTORIAL HepG2 Assay for human Constitutive Androstane Receptor (CAR) (AID 2282969; active = hit-call score of the fitted dose curve at least 0.9, where 1 is the maximum;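 note: activators raise reporter mRNA above DMSO so AC50 marks induction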); settings: HepG2 Attagene TRANS-FACTORIAL CAR reporter
Sequence of Nuclear receptor subfamily 1 group I member 3 (Homo sapiens) (Q14994 whole entry, looked up, the tested form may be a part): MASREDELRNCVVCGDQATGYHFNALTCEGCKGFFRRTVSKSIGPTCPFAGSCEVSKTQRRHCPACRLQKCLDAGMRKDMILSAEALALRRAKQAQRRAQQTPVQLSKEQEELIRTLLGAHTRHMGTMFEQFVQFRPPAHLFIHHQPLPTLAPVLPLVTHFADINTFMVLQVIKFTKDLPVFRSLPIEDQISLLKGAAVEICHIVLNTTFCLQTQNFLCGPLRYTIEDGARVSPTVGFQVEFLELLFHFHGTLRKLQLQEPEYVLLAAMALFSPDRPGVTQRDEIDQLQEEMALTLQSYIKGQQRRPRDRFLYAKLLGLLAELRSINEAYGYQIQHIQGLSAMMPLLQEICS
In short: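 Signal is reporter mRNA induction relative to DMSO, measured 24 h after dosing by RT-PCR with fluorescent primer extension and capillary electrophoresis. Human HepG2 liver cells carried transiently transfected chimeric NR-Gal4/GAL4-UAS reporter constructs.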

[13] = target: Estrogen receptor (Homo sapiens) (UniProt P03372); experiment: ATG_ERa_TRANS: Attagene TRANS-FACTORIAL HepG2 Assay for human Estrogen Receptor alpha (ERa) (AID 2282970; active = hit-call score of the fitted dose curve at least 0.9, where 1 is the maximum); settings: HepG2 Attagene TRANS ERa GAL4 reporter, mRNA
Sequence of Estrogen receptor (Homo sapiens) (P03372 whole entry, looked up, the tested form may be a part): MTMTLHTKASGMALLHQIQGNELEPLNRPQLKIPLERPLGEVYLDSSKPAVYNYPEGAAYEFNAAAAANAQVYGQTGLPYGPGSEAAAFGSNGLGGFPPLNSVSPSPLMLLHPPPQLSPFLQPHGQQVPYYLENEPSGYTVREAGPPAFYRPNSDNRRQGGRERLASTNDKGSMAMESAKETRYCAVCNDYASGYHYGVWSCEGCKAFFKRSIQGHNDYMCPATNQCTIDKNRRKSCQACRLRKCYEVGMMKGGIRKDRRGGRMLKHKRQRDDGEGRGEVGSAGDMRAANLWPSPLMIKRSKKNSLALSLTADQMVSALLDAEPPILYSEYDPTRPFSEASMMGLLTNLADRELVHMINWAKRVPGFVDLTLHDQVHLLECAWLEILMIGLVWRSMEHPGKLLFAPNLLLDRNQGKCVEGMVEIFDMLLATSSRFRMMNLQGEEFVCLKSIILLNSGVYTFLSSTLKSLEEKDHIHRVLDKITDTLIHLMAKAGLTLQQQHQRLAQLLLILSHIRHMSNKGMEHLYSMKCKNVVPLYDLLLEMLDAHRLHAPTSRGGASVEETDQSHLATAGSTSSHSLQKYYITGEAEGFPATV
In short: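 Signal derives from fluorescence of labelled reporter PCR fragments separated by capillary electrophoresis. HepG2 cells transiently carrying multiple GAL4-UAS reporter units were treated 24 hours, and induction above DMSO baseline was fitted as activity.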

[14] = target: X-box-binding protein 1 (Homo sapiens) (UniProt P17861); experiment: ATG_Xbp1_CIS: Attagene CIS-FACTORIAL HepG2 Assay for human X-box Binding Protein 1 (XBP1) (AID 2282972); settings: HepG2 XBP1 cis-element reporter, Attagene multiplex; actives raise or lower the signal
Sequence of X-box-binding protein 1 (Homo sapiens) (P17861 whole entry, looked up): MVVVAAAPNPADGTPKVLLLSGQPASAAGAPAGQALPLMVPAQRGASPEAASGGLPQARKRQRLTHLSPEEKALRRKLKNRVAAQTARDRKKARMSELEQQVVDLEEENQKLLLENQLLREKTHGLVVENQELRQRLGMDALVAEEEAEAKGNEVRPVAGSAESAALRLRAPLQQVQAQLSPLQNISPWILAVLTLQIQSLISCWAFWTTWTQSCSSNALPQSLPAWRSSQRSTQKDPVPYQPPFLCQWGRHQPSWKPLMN
In short: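 Human hepatoma HepG2, cis-element reporter system, 24 h treatment; mRNA quantified by RT-PCR/CE fluorescence; fit relative to DMSO.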

[15] = ATG_M_19_TRANS: Attagene TRANS-FACTORIAL HepG2 Assay for M19 Transcription Factor (Internal Marker) (AID 2282974; active = hit-call score of the fitted dose curve at least 0.9, where 1 is the maximum); settings: HepG2 Attagene TRANS-FACTORIAL M19 internal marker reporter
In short: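 24 h chemical exposure of transiently transfected HepG2 (MRTU library). RNA → oligo(dT) RT → PCR → 6-FAM labelling → HpaI cut → CE fluorescence. Positive-direction fit vs DMSO baseline; background internal-marker readout.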

[16] = ATG_GAL4_TRANS: Attagene TRANS-FACTORIAL HepG2 Assay for GAL4 (Internal Marker) (AID 2282976; active = hit-call score of the fitted dose curve at least 0.9, where 1 is the maximum); settings: HepG2 Attagene TRANS GAL4 internal marker reporter
In short: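 Liver HepG2 line bearing multiplexed GAL4-UAS reporter constructs; 24 h chemical treatment. Transcripts were quantified as fluorescent fragments on capillary electrophoresis after RT-PCR and HpaI cut, with activity fitted upward from DMSO.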

[17] = target: Steroid hormone receptor ERR1 (Homo sapiens) (UniProt P11474); experiment: ATG_ERRa_TRANS: Attagene TRANS-FACTORIAL HepG2 Assay for human Estrogen-Related Receptor alpha (ERRa) (AID 2282971; active = hit-call score of the fitted dose curve at least 0.9, where 1 is the maximum); settings: HepG2 Attagene TRANS reporter, ERRa transactivation
Sequence of Steroid hormone receptor ERR1 (Homo sapiens) (P11474 whole entry, looked up, the tested form may be a part): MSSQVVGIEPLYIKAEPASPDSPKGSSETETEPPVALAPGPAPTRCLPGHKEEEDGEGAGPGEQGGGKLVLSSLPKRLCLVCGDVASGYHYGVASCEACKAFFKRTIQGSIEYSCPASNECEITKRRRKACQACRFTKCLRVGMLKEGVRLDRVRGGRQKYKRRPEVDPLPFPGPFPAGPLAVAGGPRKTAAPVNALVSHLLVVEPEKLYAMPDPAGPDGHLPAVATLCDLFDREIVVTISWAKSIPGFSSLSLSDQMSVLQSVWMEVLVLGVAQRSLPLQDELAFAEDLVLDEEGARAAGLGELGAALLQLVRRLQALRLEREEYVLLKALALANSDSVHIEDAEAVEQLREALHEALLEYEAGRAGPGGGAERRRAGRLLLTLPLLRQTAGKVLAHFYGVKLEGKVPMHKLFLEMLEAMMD
In short: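 Signal gain relative to DMSO for an ERRa-Gal4 chimeric receptor, read as reporter mRNA by RT-PCR/capillary electrophoresis. Human HepG2 liver cells, transient multiplex reporter transfection, 24 h chemical exposure.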

[18] = target: Estrogen-related receptor gamma (Homo sapiens) (UniProt P62508); experiment: ATG_ERRg_TRANS: Attagene TRANS-FACTORIAL HepG2 Assay for human Estrogen-Related Receptor gamma (ERRg) (AID 2282977; active = hit-call score of the fitted dose curve at least 0.9, where 1 is the maximum;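 note: hits increase reporter signal over DMSO so potencies reflect activators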); settings: HepG2 Attagene TRANS reporter, ERRg transactivation
Sequence of Estrogen-related receptor gamma (Homo sapiens) (P62508 whole entry, looked up, the tested form may be a part): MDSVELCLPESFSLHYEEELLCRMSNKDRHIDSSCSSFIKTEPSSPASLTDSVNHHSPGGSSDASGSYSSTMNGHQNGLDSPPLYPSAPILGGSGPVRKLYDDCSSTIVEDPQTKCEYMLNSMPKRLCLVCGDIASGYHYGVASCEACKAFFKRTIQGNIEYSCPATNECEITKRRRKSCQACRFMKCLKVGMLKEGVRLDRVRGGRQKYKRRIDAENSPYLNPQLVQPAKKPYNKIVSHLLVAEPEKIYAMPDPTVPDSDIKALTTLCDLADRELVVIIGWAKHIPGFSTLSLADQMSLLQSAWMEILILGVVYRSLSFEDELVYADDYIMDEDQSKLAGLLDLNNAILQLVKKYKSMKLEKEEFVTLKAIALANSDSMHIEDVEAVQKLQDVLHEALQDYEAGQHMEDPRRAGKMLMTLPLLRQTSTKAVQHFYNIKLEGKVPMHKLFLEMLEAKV
In short: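 Readout: fluorescent reporter-mRNA fragments resolved by capillary electrophoresis after RT-PCR and HpaI cut. Cells: transiently transfected HepG2 carrying GAL4-UAS reporters driven by exogenous NR-Gal4 chimeras, dosed 24 h. Activity fitted upward relative to DMSO baseline.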

[19] = ATG_PPRE_CIS: Attagene CIS-FACTORIAL HepG2 Assay for human Peroxisome Proliferator-activated Response Element (PPRE) (AID 2282958); settings: HepG2 PPRE cis-element reporter, Attagene transcription factor profiling; actives raise or lower the signal
In short: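 Read-out: fluorescent reporter mRNA fragments resolved by capillary electrophoresis after RT-PCR. HepG2 cells carried transiently transfected PPRE-driven cis reporter constructs and were dosed for 24 h; gain or loss of signal fitted relative to DMSO.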

[20] = ATG_RORE_CIS: Attagene CIS-FACTORIAL HepG2 Assay for human RAR-related Orphan Receptor Element (RORE) (AID 2282959); settings: HepG2 Attagene cis-factorial RORE reporter, mRNA; actives raise or lower the signal
In short: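 Readout: fluorescent reporter mRNA by RT-PCR plus capillary electrophoresis, 24 h after dosing transfected HepG2 cells. Endogenous transcription factor activity on a cis promoter element is measured. Gain or loss of signal fitted against DMSO.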

Measured: AC50

CC1OC1C1CCC2(C)OC2C1 (centres undefined)
active: [2] 36.7 µM
not listed: [17] | [18] | [19] | [20]
inactive: all other assays above

C1CN(SSN2CCOCC2)CCO1
not listed: [6] | [12] | [16] | [19] | [20]
inactive: all other assays above

Nc1ccc(N)c(Cl)c1
active: [1] 52.9 µM | [2] 8.87 µM | [5] 43.7 µM | [11] 33.4 µM | [13] 25.5 µM
not listed: [7] | [16] | [17] | [18] | [19] | [20]
inactive: all other assays above

CC(C)c1ccc(C=O)cc1
not listed: [2] | [15] | [16] | [17] | [18]
inactive: all other assays above

CNC(=S)N(C)C
not listed: [4] | [5] | [6] | [15] | [17] | [18] | [19]
inactive: all other assays above

C=C(C)[C@H]1CC=C(C)CC1
active: [2] 51 µM
not listed: [11] | [15] | [17] | [18] | [19] | [20]
inactive: all other assays above

CC1=NC(C)OC1C (centres undefined)
active: [2] 7.08 µM | [8] 100 µM | [11] 9.63 µM
inactive: [1] | [3] | [6] | [7] | [9] | [10] | [14] | [16]

CC1=Nc2ccc3ccccc3c2C1(C)C
active: [2] 1.78 µM | [5] 100 µM | [11] 2.97 µM | [13] 17.1 µM
not listed: [12] | [17] | [19] | [20]
inactive: all other assays above

CC(C)(C)C(=O)C=Cc1ccc(Cl)cc1
inactive: [5] | [10] | [15] | [18]
active: [1] 36.8 µM | [2] 5.18 µM | [3] 25.1 µM | [4] 27.3 µM | [6] 164 µM | [8] 53.8 µM | [9] 100 µM | [11] 26.3 µM | [12] 24.8 µM | [13] 26.1 µM | [14] 66.4 µM
